Bioassay records (PubChem BioAssay)
PLK1 PBD block: inhibitors of human PLK1 polo-box domain binding | P53350 | Plk1 PBD binding of FITC phosphopeptide, fluorescence polarization | Potency, µM, for inactives: max response, negative = inhibition, actives largely listed as inhibitors | hit rate 2.8% among 360,000 | AID 720504; also: series mostly up to about 57 µM; % is scaled to controls: 0 for no effect and ±100 for the full control effect; nearly all actives have a fitted effect of over 65% in size
HP1b chromo inh: blocks HP1-beta chromodomain binding to methylated histone tails | P83916 | AlphaScreen HP1-beta / biotin-H3K9me3 peptide binding | Potency, µM (highest dose often 114 µM), for the others: top-dose activity change, negative = inhibition, actives largely listed as inhibitors | hit rate 0.56% among 390,000; also: nearly all actives have a fitted effect of over 70% in size
Target sequence (P83916 whole entry, looked up): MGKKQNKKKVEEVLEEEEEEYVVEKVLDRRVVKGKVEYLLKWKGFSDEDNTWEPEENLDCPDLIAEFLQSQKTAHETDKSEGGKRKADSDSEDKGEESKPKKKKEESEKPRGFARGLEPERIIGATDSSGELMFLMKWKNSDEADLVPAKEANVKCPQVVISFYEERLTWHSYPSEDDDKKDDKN
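HP1-beta protein (50 nM final) preincubated 30 min at room temperature with biotinylated H3(1-18)K9me3 peptide (50 nM) in PBS pH 7.4, 0.01% Tween-20, then compound added for 30 min. AlphaScreen streptavidin donor/nickel chelate acceptor beads (10 ug/mL final), 30 min dark, luminescence read.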
BAZ2B inh: inhibitors of human BAZ2B bromodomain | AID 504333 | AlphaScreen BAZ2B-H3K14Ac peptide displacement | Potency, µM (series often up to 114 µM), inactives show at the top dose activity change, negative = inhibition, usual class: inhibitors | Q9UIF8 | hit rate 4.4% among 360,000; also: % is scaled to controls: 0 for no effect and ±100 for the full control effect; nearly all actives have a fitted effect of over 60% in size
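Protein-peptide AlphaScreen: BAZ2B 50 nM, b-H3K14Ac 50 nM, 1x PBS pH 7.4 + 0.01% Tween-20. Preincubation 30 min RT; cpd 30 min RT (top 110 uM); beads 20 min RT, light-protected.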
L3MBTL1 block: inhibitors of human L3MBTL1; Q9Y468; AlphaScreen L3MBTL1–H3K9me1 peptide binding; Potency, µM (top dose mostly 57.1 µM), for inactives: top-dose activity, negative = inhibition, actives largely listed as inhibitors; hit rate 0.66% among 230,000; also: % is scaled to controls: 0 for no effect and ±100 for the full control effect; nearly all actives have a fitted effect of over 60% in size
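AlphaScreen proximity signal between nickel-chelate acceptor and streptavidin donor beads (final 10 ug/mL) reports binding of 50 nM L3MBTL1 to 75 nM biotin-H3 K9me1 peptide; complex incubated with compounds 30 min at room temperature; cefsulodin titration as control.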
VDR inhibitor: blocks the human vitamin D receptor. P11473. Potency, µM, without a hit: max response, negative = inhibition, hits mostly inhibitors. hit rate 0.93% among 400,000. AID 504847. VDR-SRC2-3 peptide fluorescence polarization, 2 h; also: % is scaled to controls: 0 for no effect and ±100 for the full control effect
Target sequence (P11473 whole entry, looked up): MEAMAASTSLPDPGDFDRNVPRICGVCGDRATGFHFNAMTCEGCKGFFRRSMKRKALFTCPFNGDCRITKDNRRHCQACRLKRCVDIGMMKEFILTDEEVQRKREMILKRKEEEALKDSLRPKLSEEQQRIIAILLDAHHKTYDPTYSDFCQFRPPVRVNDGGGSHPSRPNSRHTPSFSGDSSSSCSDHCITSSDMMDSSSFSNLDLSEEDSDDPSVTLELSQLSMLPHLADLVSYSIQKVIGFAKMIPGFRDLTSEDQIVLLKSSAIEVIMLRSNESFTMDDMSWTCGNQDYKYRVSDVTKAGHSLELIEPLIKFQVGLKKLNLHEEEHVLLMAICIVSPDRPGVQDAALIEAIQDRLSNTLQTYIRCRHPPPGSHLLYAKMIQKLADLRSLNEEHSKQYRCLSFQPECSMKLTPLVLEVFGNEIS
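Compounds are added to VDR with labelled SRC2-3 coactivator peptide and held 2 h at room temperature. Inhibition of the VDR–peptide interaction is then read as a change in fluorescence polarization.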
JMJD2A Tudor inh: inhibitors of human JMJD2A Tudor domain; AID 504339; O75164; AlphaScreen JMJD2A-Tudor / H3K4me3 peptide binding; Potency, µM (highest dose often 114 µM), for inactives: top-dose activity change, negative = inhibition, hits mostly inhibitors; hit rate 4.4% among 390,000; also: % is scaled to controls: 0 for no effect and ±100 for the full control effect; nearly all actives have a fitted effect of over 50% in size
The depositor's hits bear a star; u = inconclusive; x = not tested or not shown; ! = not confirmed by another sample; [ ] = dose if it differs, or a comment. Shown are actives, neighbours in structure and some others; about 6.9% of the full set was active somewhere. Calls follow the shape of the dose curve; as a rule, active = well fitted curve in the direction sought with a large enough effect; inconclusive = small, poorly fitted or top-dose-only effect, or another doubt; inactive = no such curve, though single readings can be large; an effect the other way counts as inactive or inconclusive. Potency is read from the fitted curve at half-maximal effect.

SMILES | PLK1 PBD block | HP1b chromo inh | BAZ2B inh | L3MBTL1 block | VDR inhibitor | JMJD2A Tudor inh
CC1=C(/C=C/C(C)=C/C=C/C(C)=C\C(=O)O)C(C)(C)CCC1 | u | 28.4% | x | x | 50.1µM*! | -29.5%
CN(C)CCCNCCCNC(=O)c1ccco1 | -3.6% | 13.2% | -36.6% | x | -0.9% | -20.9%
Cc1c(NC(=S)N/N=C/c2ccc(N(C)C)cc2)c(=O)n(-c2ccccc2)n1C | -9.2% | -27.8% | -11.0% | 3.7% | -8.2% | -32.6%
COc1ccc(S(=O)(=O)Nc2ccccc2C(=O)NCc2ccco2)cc1 | 10.6µM* | -17.9% | u | -8.2% | 16.5% | -12.2%[11.4 µM]
O=[N+]([O-])c1ccccc1/C=C/C=N/n1c(-c2ccco2)n[nH]c1=S | -22.3% | -14.9% | u | -16.5%[2.29 µM] | 1.8% | 22.4µM*
Cc1cc2c(s1)c1cnn(Cc3ccc(C(C)C)cc3)c(=O)c1n2C | x | x | x | x | x | -3.4%
Cc1nc(S(=O)(=O)N2CCN(c3cccc(Cl)c3)CC2)cn1C | x | 19.8%[57 µM] | -1.2% | x | 20.7% | -17.3%
Cc1ccc(NC(=O)CSc2ccc(Br)cc2)cc1S(=O)(=O)N1CCOCC1 | 11.9µM* | -3.5% | 5.0% | 5.6% | -27.0% | -1.7%
Cc1ccc(S(=O)(=O)CCC(=O)OCC(=O)Nc2ccc(N3CCOCC3)cc2)cc1 | 8.4% | 19.2% | -0.5% | 2.8% | 2.0% | -6.8%
CCOc1cccc(N)c1 | -1.9% | 25.1% | 12.9% | -2.7% | -23.5% | -11.7%
Cc1cc(N=Nc2ccc(C)c(N=Nc3cc(C)c(N)cc3N)c2)c(N)cc1N | 0.3% | u | 39.8µM* | x | 5.5% | 50.1µM*
COc1ccc(-c2cc(C(C)=O)c(C)n2CCC(=O)NCc2ccccc2OC)cc1 | x | -2.4% | u | x | -10.9% | -34.0%
CC(=O)n1c(Cl)c(NC(=O)CCl)c2ccccc21 | -6.7% | 25.8% | 44.7µM* | x | -0.8% | -3.1%
COC(=O)C1=C(O)/C(=C\c2ccc(CNS(=O)(=O)c3ccccc3)o2)N=C1C | -15.8% | -12.0% | -11.0% | u | 1.6% | u
O=C(Nc1nc(Nc2cc(F)cc(F)c2)nc(NC2CCCC2)n1)OCc1ccccc1 | x | x | x | x | x | -17.8%
CCOC(=O)C1=C(C)Nc2ccccc2S1 | u | u | 39.8µM* | x | u | u
COC(=O)CCN(C(C)=O)c1ccc(N)cc1 | 26.7µM* | -4.2% | 0.1% | x | u | 50.1µM*
CCOC(=O)C1CCN(C(=O)CCNS(=O)(=O)c2ccc(C)cc2)CC1 | 1.0% | 56.5% | 3.7% | 5.3% | 3.0% | -6.5%
Cc1ccccc1-n1c(-c2ccncc2)n[nH]c1=S | -15.8% | 21.3% | -36.2% | x | -9.1% | 14.1µM*
Cc1ccc(/C=C2\SC(=S)N(CCCC(=O)Nc3cccc(C(=O)O)c3)C2=O)cc1 | u | u | -24.6% | x | -24.5% | 39.8µM*
CCn1c(CN2CCN(C)CC2)nc2cc(NC(=O)c3cc(OC)c(OC)c(OC)c3)ccc21 | x | 50.4% | -34.4% | x | 12.6% | -9.3%
C[C@H](CO)N1C[C@H](C)[C@@H](CN(C)Cc2ccc(C(=O)O)cc2)Oc2c(NC(=O)Cc3ccccc3)cccc2C1=O | 1.8% | 19.7% | x | 1.8% | 7.5% | -29.4%
C#CCOc1ccc(C2C(C(=O)OC)=C(C)NC3=C2C(=O)c2ccccc23)cc1OCC (stereo not drawn) | x | u | 22.4µM* | x | -4.3% | 25.1µM*
O=C(Nc1ccc(-c2nc3cc(Cl)ccc3o2)cc1)c1cc2ccccc2o1 | x | 29.6% | 3.4% | x | 14.2% | -8.8%
COc1ccc(NC(=O)CN(Cc2ccccc2)S(=O)(=O)c2ccc(C)cc2)cc1Cl | x | 19.3% | 1.5% | x | -2.7% | -7.5%
SMILES | PLK1 PBD block | HP1b chromo inh | BAZ2B inh | L3MBTL1 block | VDR inhibitor | JMJD2A Tudor inh
CCCCn1c(-c2ccc(OC)cc2)nc2c(=O)n(C)c(=O)[nH]c21 | u | 17.1% | -23.7% | x | 50.1µM* | u
O=C(c1ccc(Cl)cc1)[C@@H]1[C@@H]2C(=O)N(c3cccc4ccccc34)C(=O)[C@@H]2C2c3ccccc3C=NN21 (stereo partly drawn) | 23.8µM* | 0.4% | -5.8% | -15.3% | -11.8% | u
COc1ccc(C2C(C#N)=C(N)Oc3c2oc(CO)cc3=O)c(OC)c1OC (stereo not drawn) | -0.5% | 15.7% | 12.4% | 4.8% | -2.7% | 11.2µM*
CC[C@@H](C)[C@@H](C(=O)Nc1ccc(C)cc1)N1Cc2ccccc2C1=O | x | 29.0% | -21.2% | x | -10.9% | -7.1%
CCOC(=O)c1sc2cc([N+](=O)[O-])cc(SCC(C)C)c2c1N | u | u | -8.9% | x | -10.5% | 39.8µM*
O=C(OCCN1CCOCC1)C(c1ccccc1)c1ccccc1 | -7.4% | -0.3% | 8.5% | -1.7% | -9.7% | u
Cc1cccnc1NC(=S)Nc1ccc(Br)cc1Cl | -18.6% | u | 50.1µM* | -17.7% | -4.8% | u
C=CCc1cc(OC)ccc1OCC(O)CN1CCN(c2ccc(OC)cc2)CC1 (stereo not drawn) | -0.7% | -41.6% | 35.5µM* | -17.9% | 0.6% | 44.7µM*
Cn1cc(CCCC(=O)NCc2cccc(Br)c2)c2ccccc21 | x | -26.9% | 2.7% | x | 10.1% | -1.3%
CCn1c(=O)n(CC)c2cc(N3CCCC3)c(NC(=O)c3cccc(C)c3)cc21 | -12.3% | -5.7% | 50.1µM* | x | 86.4% | u
CCc1ccc(C(=O)C(C)OC(=O)c2nc3nc(C)cc(C)n3n2)cc1 (stereo not drawn) | -2.6% | 39.1% | -3.5% | 4.8% | -9.1% | -4.1%
Cc1ccccc1C(=O)Nc1ccc2c(C#N)c3nc4ccccc4nc3n2c1 | -16.3% | -9.9% | 50.1µM* | u | -4.4% | -32.4%
